Assay results from PubChem BioAssay (NCATS).
Where “and” joins values, the source holds several entries; their conditions need not be identical. Equal values may be shown once. Results filed as inconclusive are left out. Where a call stands in place of a potency, no number is given. More than one record can exist for a structure, and the calls need not agree. Calls of active or inactive are those of the source. Calls come from the whole dose curve; as a rule, active = well fitted inhibition curve with a large enough effect; inconclusive = small, poorly fitted or top-dose-only effect; inactive = flat fitted curve, though single readings scatter.

Molecular target: Phospholipid hydroperoxide glutathione peroxidase GPX4 (Homo sapiens) (UniProt P36969)
Test: Primary qHTS Assay for Inhibitors of Recombinant Selenoprotein Glutathione Peroxidase 4 (GPX4) (AID 1845192); note: nearly all actives have a fitted effect of over 65% in size; note: potency is the fitted concentration of half-maximal effect
Settings: recombinant GPX4, GR-coupled NADPH fluorescence, 15 min; series mostly up to 50 µM
How it was run: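 NADPH consumption, followed by fluorescence at 340/450 nm between 0 and 15 min, reports GPX4 activity via coupled glutathione reductase (100 nM). Enzyme 200 nM was pre-exposed to compound 30 min; 0.5 mM cumene hydroperoxide and 1 mM GSH served as substrates.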

Phospholipid hydroperoxide glutathione peroxidase GPX4 (Homo sapiens), sequence (P36969 whole entry, looked up): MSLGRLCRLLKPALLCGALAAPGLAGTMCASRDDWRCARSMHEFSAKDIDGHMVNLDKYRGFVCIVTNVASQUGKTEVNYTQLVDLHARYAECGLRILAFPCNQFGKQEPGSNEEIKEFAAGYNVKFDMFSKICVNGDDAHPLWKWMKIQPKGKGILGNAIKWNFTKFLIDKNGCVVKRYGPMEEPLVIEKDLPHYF

Row | SMILES | Potency
1 | Cc1cc2ncc(C(=O)NCC(C)(C)NCC(=O)N3CCC[C@H]3C#N)cn2n1 | inactive
2 | COc1ccc(N(C(=O)Nc2c(C)cccc2C)c2cc(Nc3ccc(N4CCN(C)CC4)cc3)ncn2)c(OC)c1 | inactive
3 | N#C/C(=C1\Nc2ccccc2S1)c1ccnc(NCCc2cccnc2)n1 | inactive
4 | Cn1nc(C(C)(C)C)cc1C(=O)N[C@@H](Cc1cccc(Cl)c1)C(=O)NCC#N | inactive
5 | O=C(Nc1cc(C(F)(F)F)ccc1N1CCCCC1)c1ccncc1 | inactive
6 | O=C(NCC1(c2nc(-c3ccccc3)cs2)CCOCC1)c1cccc(-c2noc(C(F)(F)F)n2)c1 | inactive
7 | CCC[C@@]1(CCc2ccccc2)CC(O)=C([C@H](CC)c2cccc(NS(=O)(=O)c3ccc(C(F)(F)F)cn3)c2)C(=O)O1 | inactive and 6.31 µM (active)
8 | CC(C)(CNC(=O)c1cccc(-c2noc(C(F)(F)F)n2)c1)c1coc(-c2ccccc2)n1 | inactive
9 | C=CC(=O)Nc1ccc(CN2C(=O)N(c3cc(OC)cc(OC)c3)Cc3cnc(Nc4ccc(N5CCN(C)CC5)cc4)nc32)cc1 | inactive
10 | CC(C)CCNC(=O)[C@H](CC(C)C)NC(=O)[C@H]1O[C@@H]1C(=O)O | inactive
11 | Cc1ccc(C)c(-c2cc(C(F)(F)F)nn2-c2ccc(S(N)(=O)=O)cc2)c1 | inactive
12 | O=c1[nH]c([C@@H]2CCCN2)nc2c1oc1ccc(Cl)cc12 | inactive
13 | O=C(NC[C@H]1CN(c2ccc(N3CCOCC3=O)cc2)C(=O)O1)c1ccc(Cl)s1 | inactive
14 | COc1cc2c(cc1OC)CN(C(=O)/C=C/c1c(-c3ccccc3)n(C)c3ncccc13)CC2 | inactive
15 | CCCN1CCC=C(c2cc(-c3ccc(C)cc3)no2)C1 | inactive

Molecular target: Luciferin 4-monooxygenase (Photinus pyralis) (UniProt P08659)
Test: Primary firefly luciferase (FLuc) qHTS assay for identification of artifact compounds. (AID 1845220); note: nearly all actives have a fitted effect of over 60% in size
Settings: purified firefly luciferase, luminescence, 5 min; series mostly up to 54.1 µM
How it was run: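 Compounds sat 15 min at room temperature with 10 uM luciferin and 10 uM ATP (pH 7.6 Tris acetate). Firefly luciferase (10 nM final) was then added, and luminescence was read 5 min later. Data normalized to no-enzyme and DMSO controls were Hill-fitted.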

Row | SMILES | Potency
16 | COc1cc(C[C@H]2C(=O)OC[C@@H]2Cc2ccc(OC)c(OC)c2)ccc1O | inactive
17 | CCC[C@H](N[C@H]1CCc2cc(F)cc(F)c2C1)C(=O)Nc1cn(C(C)(C)CNCC(C)(C)C)cn1 | inactive
18 | CCCc1ccc(OCC(=O)N(Cc2nc(-c3cccnc3)no2)C(C)C)cc1 | inactive
19 | CCCCCCCOc1cc2c(cc1/C(C)=C/c1ccc(C(=O)O)cc1)C(C)(C)CCS2(=O)=O | inactive
20 | CC(=O)C1=C(O)C=C2Oc3c(C(C)=O)c(O)c(C)c(O)c3[C@]2(C)C1=O | inactive
21 | NS(=O)(=O)c1ccc(NC(=O)Nc2ccc(F)cc2)cc1 | inactive
22 | COc1cccc(N2CCN(C3=Nc4c(F)cccc4[C@H](CC(=O)O)N3c3cc(C(F)(F)F)ccc3OC)CC2)c1 | inactive
23 | COc1cc2c(cc1-c1c(C)noc1C)ncc1[nH]c(=O)n(C(C)c3ccccn3)c12 (stereo unspecified) | inactive
24 | CCC(CC)C(c1ccc(Nc2nc3ccccc3s2)cc1)n1cncn1 (stereo unspecified) | inactive
25 | COC1CCN(C(=O)c2cc(Cc3n[nH]c(=O)c4ccccc34)ccc2F)CC1 | inactive
26 | COc1cc2c(NC3CCN(C(C)C)CC3)nc(N3CCC(F)(F)CC3)nc2cc1OCCCN1CCCC1 | inactive
27 | Cc1cnc(-c2ccccc2C(C)C)nc1NCc1ccc(-n2ccnn2)cc1 | inactive
28 | COc1ccc(NC(=O)c2ccc(C(=N)N(C)C)cc2)c(C(=O)Nc2ccc(Cl)cn2)c1 | inactive
29 | Fc1ccc(N2CCCCC2)c(NC(=S)c2ccncc2)c1 | inactive
30 | c1cc(NC2CCNCC2)nc(-c2cnc3ccccn23)c1 | inactive
31 | Cn1cc(-c2ccc(S(=O)(=O)n3ccc(/C=C/C(=O)Nc4ccccc4N)c3)cc2)cn1 | inactive
32 | Cc1cn(CCN2CCN(c3ccccc3-c3cc(C#N)cc(C(=O)NCCCN4CCCC4)c3)CC2)c2ccccc12 | inactive
33 | Cc1cc2ncc(C(=O)NCC(C)(C)NCC(=O)N3CCC[C@H]3C#N)cn2n1 | inactive

Row | SMILES | Potency
34 | Cc1cc2c(N3CCCC3)nc(N3CCCC3)nc2n1C | inactive
35 | Cc1cc(N2CCOCC2)ccc1Nc1nc(NC2CCCCC2)c2[nH]cnc2n1 | inactive
36 | COc1ccc(N(C(=O)Nc2c(C)cccc2C)c2cc(Nc3ccc(N4CCN(C)CC4)cc3)ncn2)c(OC)c1 | inactive
37 | N#C/C(=C1\Nc2ccccc2S1)c1ccnc(NCCc2cccnc2)n1 | inactive
38 | Cn1nc(C(C)(C)C)cc1C(=O)N[C@@H](Cc1cccc(Cl)c1)C(=O)NCC#N | inactive
39 | O=C(Nc1cc(C(F)(F)F)ccc1N1CCCCC1)c1ccncc1 | inactive
40 | O=C(NCC1(c2nc(-c3ccccc3)cs2)CCOCC1)c1cccc(-c2noc(C(F)(F)F)n2)c1 | inactive
41 | CCC[C@@]1(CCc2ccccc2)CC(O)=C([C@H](CC)c2cccc(NS(=O)(=O)c3ccc(C(F)(F)F)cn3)c2)C(=O)O1 | inactive
42 | Cc1ccc(CNc2ncnc3ccc(-c4ccc(CO)o4)cc23)o1 | inactive
43 | CCCCCc1ccc(/C=C/C(=O)Nc2cc(Cl)ccc2C(=O)O)cc1 | inactive
44 | CC(C)(CNC(=O)c1cccc(-c2noc(C(F)(F)F)n2)c1)c1coc(-c2ccccc2)n1 | inactive
45 | C=CC(=O)Nc1ccc(CN2C(=O)N(c3cc(OC)cc(OC)c3)Cc3cnc(Nc4ccc(N5CCN(C)CC5)cc4)nc32)cc1 | inactive
46 | CC(C)CCNC(=O)[C@H](CC(C)C)NC(=O)[C@H]1O[C@@H]1C(=O)O | inactive
47 | Cc1ccc(C)c(-c2cc(C(F)(F)F)nn2-c2ccc(S(N)(=O)=O)cc2)c1 | inactive
48 | O=c1[nH]c([C@@H]2CCCN2)nc2c1oc1ccc(Cl)cc12 | inactive
49 | O=C(NC[C@H]1CN(c2ccc(N3CCOCC3=O)cc2)C(=O)O1)c1ccc(Cl)s1 | inactive
50 | COc1ccc2nc3n[nH]c(C)c3c(NCCOCCO)c2c1 | inactive
51 | COc1cc2c(cc1OC)CN(C(=O)/C=C/c1c(-c3ccccc3)n(C)c3ncccc13)CC2 | inactive
